# In PubChem BioAssay AID504692 (The Scripps Research Institute Molecular Screening Center, 2011):
# Among all 340,000 compounds or so, about 2,000 (0.59%) were called active. No stated cut-off is given here; in the data, active means activation mostly above about 9.5% (no sharp cut-off); inactive means mostly below about 7.6%. This excerpt belongs to a sample that is enriched for actives.
# Target: 5-hydroxytryptamine receptor 5A (Homo sapiens) (UniProt P47898)
# Assay: activation of human 5-HT5A receptor – cell-based, luminescence, full-deck HTS, counter-screen for OPRM1-OPRD1 heterodimer agonist project, primary screen (AID 504692);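 further: 0% = cells with vehicle only and 100% = reference agonist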
# Conditions: HTR5A agonist assay, at 9.3 µM, hits give high values
# Chain of 5-hydroxytryptamine receptor 5A (Homo sapiens) (P47898 whole entry, looked up): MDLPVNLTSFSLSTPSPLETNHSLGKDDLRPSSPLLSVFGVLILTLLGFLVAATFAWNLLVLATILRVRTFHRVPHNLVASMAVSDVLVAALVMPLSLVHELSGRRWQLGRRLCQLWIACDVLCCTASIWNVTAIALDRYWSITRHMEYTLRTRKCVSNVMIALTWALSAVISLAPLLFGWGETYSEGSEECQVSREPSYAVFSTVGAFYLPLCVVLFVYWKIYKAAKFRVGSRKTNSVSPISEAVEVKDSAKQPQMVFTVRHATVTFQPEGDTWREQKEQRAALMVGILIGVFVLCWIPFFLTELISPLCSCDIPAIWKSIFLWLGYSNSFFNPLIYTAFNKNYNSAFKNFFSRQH
row,Compound,activation
1,O=C(NC1CC2CCCC(C1)N2C(=O)N1CCCCC1)C1CCCCC1 (stereo unspecified),2.7% (inactive)
2,Cc1noc(C)c1S(=O)(=O)Nc1cc(C(F)(F)F)ccc1N1CCOCC1,-0.69% (inactive)
3,CC(=O)N1CCN(c2ccccc2NC(=S)NC(=O)c2cc3ccccc3o2)CC1,16.4% (active)
4,O=C(NCc1ccco1)/C(=C\c1cccc([N+](=O)[O-])c1)NC(=O)c1ccco1,0.85% (inactive)
5,O=C(COc1ccccc1F)Nc1nc(-c2ccccn2)cs1,-1.27% (inactive)
6,CC[C@]12c3[nH]c4cc(CCC(=O)N(C)C)ccc4c3CCN1C(=O)[C@@H](CC(=O)NCCCn1ccnc1)C[C@@H]2C(=O)N1CCN(C(=O)C2CC2)CC1,2.93% (inactive)
7,Cc1ccc(-c2csc(SCC(=O)Nc3cc(C)on3)n2)cc1,14.7% (active)
8,CCOc1cc2c(Cl)ncnc2c(OCC)c1OCC,2% (inactive)
9,O=C(/C=C/c1cccc(C(F)(F)F)c1)N1CCN(c2ccccn2)CC1,10.6% (active)
10,Cc1ccc(-n2c(SCC(=O)NCCC3=CCCCC3)nc3n[nH]c(C)c3c2=N)cc1Cl,12.6% (active)
11,N#CCCN(C(=O)COC(=O)c1ccc(S(=O)(=O)N2CCCCCC2)cc1)c1ccccc1,-3.52% (inactive)
12,CC(=O)Nc1ccc(S(=O)(=O)N2CCn3cccc3C2C)cc1 (stereo unspecified),-2.82% (inactive)
13,CCCOc1ccc(C(=O)C(CCC(CNCC)C(=O)c2ccc(OCCC)cc2)CNCC)cc1 (stereo unspecified),19.9% (active)
14,CCN(CC(=O)Nc1cccc(S(=O)(=O)N2CCCCC2)c1)Cc1ccccc1,15.5% (active)
15,O=C1COc2ccc(C(=O)COC(=O)C3CC(O)CN3S(=O)(=O)c3ccc(Cl)cc3)cc2N1 (stereo unspecified),2.08% (inactive)
16,CC1Cc2ccccc2N1S(=O)(=O)c1cccc(C(=O)NCC(c2ccco2)N2CCCC2)c1 (stereo unspecified),2.58% (inactive)
17,Cc1nn(CC(=O)NCc2ccccn2)c(C)c1[N+](=O)[O-],-1.81% (inactive)
18,CCOC(=O)N1CCC(Nc2c(NCCCN3CCN(c4ccc(OC)cc4)CC3)c(=O)c2=O)CC1,-0.13% (inactive)
19,CCOC(=O)c1ccccc1NS(=O)(=O)c1c(C)nc2sccn2c1=O,-1.95% (inactive)
20,NS(=O)(=O)c1ccc(CNC(=S)NC(=O)c2ccco2)cc1,-0.69% (inactive)
21,CC(CNS(=O)(=O)c1ccc(Br)cc1)CN(C)C (stereo unspecified),0.38% (inactive)

row,Compound,activation
1,COc1ccc(C(C#N)Nc2ccc(C)cc2)cc1 (stereo unspecified),2.71% (inactive)
2,Cc1ccc(S(=O)(=O)NCCC(=O)NCc2ccc(Cl)cc2)cc1C,-0.86% (inactive)
3,CN(CC(=O)Nc1ccc(S(=O)(=O)N2CCCC2)cc1)Cc1ccc(Cl)c(Cl)c1,-1.38% (inactive)
4,COc1ccccc1CNC(=O)C1CCCN(S(=O)(=O)c2cccc3cccnc23)C1 (stereo unspecified),-3.07% (inactive)
5,O=C(c1noc2c1CCCC2)N1CCc2ccccc2C1,5.42% (inactive)
6,CCCOc1ccc(C(=O)CCC(=O)OC(C)C(=O)Nc2ccc(NC(C)=O)cc2)cc1 (stereo unspecified),2.99% (inactive)
7,Cc1cccc2sc(N(CCCN(C)C)C(=O)CCS(=O)(=O)c3ccccc3)nc12,23.6% (active)
8,Cc1cc(C)cc(C(=O)NCC(=O)OCC(=O)N2CCCCC2)c1,-2.45% (inactive)
9,CC(C)OC(=O)c1ccc(NCc2cc(O)ccc2O)cc1Cl,3.07% (inactive)
10,O=C(N/N=C\c1ccc(Br)cc1)c1ccc(Cn2cccn2)o1,0.84% (inactive)
11,Cc1ccccc1CN1CCN(CC(=O)NCc2ccccn2)C1=O,16.8% (active)
12,COC(=O)C1=C(O)/C(=C/c2ccc(OCC(=O)Nc3ccccc3)cc2)N=C1C,-2.15% (inactive)
13,CC(C)CNC(=O)c1cc(-c2ccc(Br)cc2)on1,5.27% (inactive)
14,Cc1c(C2=CCN(S(=O)(=O)c3ccc(Cl)cc3)CC2)c2ccccc2n1C,1.24% (inactive)
15,CCCCOC(=O)NCN1C(=O)C2C3C=CC(C3)C2C1=O (stereo unspecified),9.49% (active)
16,CCOc1ccc(CCNC(=O)C(CC)n2nc(C)n3c(cc4sccc43)c2=O)cc1OCC (stereo unspecified),8.13% (inactive)
17,Cc1cccc(NC(=O)CN2CCCN(S(=O)(=O)c3ccc(Br)s3)CC2)c1,0.97% (inactive)
18,O=S(=O)(c1cccc(-c2nnc(SC(F)F)n2-c2ccccc2)c1)N1CCCCC1,0.34% (inactive)
19,CCOC(=O)c1c(-c2cccc(C)c2)csc1NC(=O)c1c(-c2ccccc2)noc1C,-1.55% (inactive)
20,Cc1noc(C)c1S(=O)(=O)N(CC(=O)NCc1ccc(Cl)cc1)c1ccc2c(c1)OCO2,1.78% (inactive)
21,CCN(C(=O)CSc1nnc(-c2ccncc2)o1)c1ccccc1,-1.64% (inactive)

row,Compound,activation
1,CNC(=O)c1c(NC(NC(=O)c2ccco2)C(=O)c2ccc(Cl)cc2)sc2c1CCCC2 (stereo unspecified),-4.03% (inactive)
2,O=C(CNCc1cccs1)Nc1cc(S(=O)(=O)N2CCCC2)ccc1Cl,-2.05% (inactive)
3,Cc1ccc(CN2C(=O)N/C(=C/c3cc(C)n(-c4ccccn4)c3C)C2=O)cc1,1.53% (inactive)
4,COC(=O)COc1ccc2c(c1C)O/C(=C\c1ccco1)C2=O,-6.31% (inactive)
5,O=C(O)c1ccc2c(=O)n3c(nc2c1)/C(=C/c1ccc(OC(F)F)cc1OC(F)F)CC3,-1.8% (inactive)
6,O=C(OCc1ccc([N+](=O)[O-])cc1)C1CC(=O)N(Cc2ccccc2Cl)C1 (stereo unspecified),-0.92% (inactive)
7,Cc1ccc(/C=N/NC(=O)C(NC(=O)c2ccccc2)c2n[nH]c(=O)c3ccccc23)cc1 (stereo unspecified),3% (inactive)
8,CCN1CCN(C(=O)/C=C\C(=O)O)CC1,2.72% (inactive)
9,CCC(C)NC(=O)CCCc1ccccc1 (stereo unspecified),14.8% (active)
10,Cc1ccc(CN2CCN(Cc3ccc(OCCO)cc3)CC2CCO)o1 (stereo unspecified),15% (active)
11,COc1ccc(C(=O)NCc2ccc(C)cc2)cc1S(=O)(=O)N1CCCC1,5.16% (inactive)
12,CC(C)CC(=O)N/C(N)=N/c1nc2ccccc2s1,22% (active)
13,CC(CCn1cccn1)NC(=O)CCc1nnc(CCc2ccccc2)o1 (stereo unspecified),4.98% (inactive)
14,CC[C@]12c3[nH]c4ccc(Cl)cc4c3CCN1C(=O)[C@@H](CC(=O)NCCCOC)C[C@@H]2C(=O)N1CCN(C(=O)c2ccco2)CC1,-0.61% (inactive)
15,O=C(COC(=O)c1cccnc1Cl)NC(=O)NC1CCCCC1,-1.43% (inactive)
16,Cc1ccc(CNC(=O)[C@@H](NC(=O)Cc2ccccc2)C(C)C)cc1,-1.89% (inactive)
17,CC1CCC2CCCCC2N1C(=O)c1cc([N+](=O)[O-])cc([N+](=O)[O-])c1 (stereo unspecified),4.16% (inactive)
18,CCOC(=O)c1c(NC(=O)NC(C)(C)C)sc2c1CCN(C)C2,-2.16% (inactive)
19,COc1ccccc1NS(=O)(=O)c1ccc(C(=O)N2CCN(c3ccccc3O)CC2)cc1,-0.27% (inactive)
